Bioassay records deposited in PubChem by National Center for Advancing Translational Sciences (NCATS).
AMA1 RON2 block = qHTS for Inhibitors of AMA1-RON; Towards Development of Antimalarial Drug Lead: Primary Screen | 0.2% of 360,000 active | Potency, µM (highest dose often 58.2 µM), inactives show top-dose activity change, negative = inhibition, hits mostly inhibitors | AlphaScreen AMA1-biotinylated RON2 peptide binding | AID 720542, 2013 | Plasmodium falciparum AMA1 (3D7) - RON2 peptide interaction;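 further: 0% = vehicle wells and -100% = peptide control; nearly all actives have a fitted effect of over 45% in size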
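AMA1 (3D7) with his tag at 25 nM final met compounds first, then biotinylated RON2 peptide at 25 nM; detection used donor plus acceptor beads, 10 µg/mL apiece, read by AlphaScreen after 30 min at room temperature.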
VACV mCherry inh = qHTS for Stage-Specific Inhibitors of Vaccinia Orthopoxvirus: mCherry Reporter Primary qHTS. Vaccinia virus mCherry reporter infection, fluorescence. Potency, µM (top dose mostly 36.5 µM), for the others: top-dose activity change, negative = inhibition, hits mostly inhibitors. 0.63% of 310,000 active. AID 720579, 2013; calls by dose curve; tested in A549 cells; further: nearly all actives have a fitted effect of over 35% in size
Pf growth 48h = Primary qHTS for delayed death inhibitors of the malarial parasite plastid, 48 hour incubation | Potency, µM (highest dose often 28.7 µM), for the others: at the highest dose activity change, negative = inhibition, most hits filed as inhibitors | 5.9% of 310,000 active | P. falciparum luciferase growth in erythrocytes, 48 h | AID 504832, 2011
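Firefly luciferase activity from engineered P. falciparum reports growth; inhibitors lower the luminescent signal. Cultures contained 2% hematocrit erythrocytes at 0.1% final parasitemia.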
VACV Venus inh = qHTS for Stage-Specific Inhibitors of Vaccinia Orthopoxvirus: Venus Reporter Primary qHTS; Vaccinia virus Venus reporter expression, fluorescence; Potency, µM (top dose mostly 36.5 µM), for the others: top-dose activity change, negative = inhibition, actives largely listed as inhibitors; 0.46% of 330,000 active; AID 720580, 2013; calls by dose curve; tested in A549 cells; further: nearly all actives have a fitted effect of over 30% in size
Pf growth 96h = Primary qHTS for delayed death inhibitors of the malarial parasite plastid, 96 hour incubation | 6.9% of 320,000 active | P. falciparum luciferase reporter growth, 96 h | Potency, µM (series often up to 28.7 µM), for the others: top-dose activity change, negative = inhibition, usual class: inhibitors
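Delayed-death screen, second-generation endpoint: infected erythrocytes, 2% hematocrit, 0.05% parasitemia final; 96 hours at 37 C, 5% CO2; luciferase detection reagent; luminescence decrease equals reduced growth.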
The depositor's hits bear a star; [ ] = remark or other dose. Most compounds without a hit are left out; they make up all but 8.7% or so of the library. Unless noted, the call rests on the fitted dose curve; in most records, active means well fitted curve in the direction sought with a large enough effect; inconclusive means small, poorly fitted or top-dose-only effect, or another doubt; inactive means no such curve, though single readings can be large; an effect the other way counts as inactive or inconclusive. Unless noted, on the % scale 0 is the no-effect control and ±100 the full control effect; potency means the concentration at half of the fitted maximal effect.

Screening CCOc1ccc(-c2oc3cc(Cl)ccc3c(=O)c2O)cc1OC returned VACV mCherry inh 28µM* and VACV Venus inh -24%.
COc1ccc2c(Sc3ccc(C)cc3)c(C(=O)NCc3ccc(F)cc3)[nH]c2c1 was read as VACV mCherry inh -10% and VACV Venus inh -6%.
`COc1ccc(C(=O)Nc2cc(OC)cc3cccnc23)cc1` gave AMA1 RON2 block 10%, Pf growth 48h 35% and Pf growth 96h 27%.
`CCCCC(CC)COC(=O)C(C#N)=C(c1ccccc1)c1ccccc1` (stereo not given) gave AMA1 RON2 block 12%, VACV mCherry inh -1%, Pf growth 48h 2.6µM*, VACV Venus inh -13% and Pf growth 96h 2.6µM*.
CCCNc1cc(C)c(C#N)c2nc3ccccc3n12 was read as AMA1 RON2 block 1%, Pf growth 48h -1%, VACV Venus inh -17% and Pf growth 96h -23%.
Screening COCC(=O)Nc1cc(C(=O)N2CCCC2c2nccs2)c2c(c1)nc(-c1ccncc1)n2C (stereo not given) returned VACV mCherry inh -12% and VACV Venus inh -4%.
`CC(C)CN(C(=O)COC(=O)c1ccc(Br)cc1)c1c(N)n(Cc2ccccc2)c(=O)[nH]c1=O` gave AMA1 RON2 block 0%, VACV mCherry inh inconclusive, Pf growth 48h inconclusive, VACV Venus inh 13µM* and Pf growth 96h inconclusive.
COc1ccccc1NC(=O)CSc1nnc2c3ccccc3n(C(C)C)c2n1 was read as VACV mCherry inh inactive and VACV Venus inh inconclusive.
For Cc1cc(C)c(OCCOCCn2c(-c3ccc(Cl)cc3)nc3ccccc3c2=O)c(C)c1 the results were VACV mCherry inh -1% and VACV Venus inh -1%.
COc1ccc(/C=N/NC(=S)Nc2ccccc2)cc1COc1ccc(Br)cc1 was read as AMA1 RON2 block 65%, Pf growth 48h inconclusive and Pf growth 96h 3.7µM*.
For O=C(O)c1ccc(N=C2SCC(=O)N2Cc2ccccc2)cc1 the results were AMA1 RON2 block 0%, VACV mCherry inh inactive, Pf growth 48h 4%, VACV Venus inh -4% and Pf growth 96h 16%.
`O=C(OCCN1C(=O)c2ccccc2C1=O)c1cc2ccccc2o1` gave AMA1 RON2 block -10%, VACV mCherry inh -14%, Pf growth 48h 35%, VACV Venus inh -18% and Pf growth 96h 28%[5.75 µM].
CCOc1ccc(CCNC(=O)C2CCN(S(=O)(=O)CC)CC2)cc1OCC was read as AMA1 RON2 block -5%, VACV mCherry inh -13%, Pf growth 48h 50%, VACV Venus inh -2% and Pf growth 96h 2.6µM*.
`CCc1ccc(Nc2cc(C)nc3ncnn23)cc1` gave AMA1 RON2 block 0%, VACV mCherry inh -4%, Pf growth 48h 3.3µM*, VACV Venus inh -26% and Pf growth 96h 1%.
Screening O=C1c2cccc(NCCNCCO)c2C(=O)c2cccc(NCCNCCO)c21 returned AMA1 RON2 block 45µM*, VACV mCherry inh inconclusive and VACV Venus inh inconclusive.
`CC(C)(C)NCC(O)COc1ccccc1C(C)(C)C` (stereo not given) gave AMA1 RON2 block -6%, VACV mCherry inh -1%, Pf growth 48h 4.7µM*, VACV Venus inh -15% and Pf growth 96h inconclusive.
Screening COc1cccc(OC)c1C(=O)Nc1c(C)n(C)n(-c2ccccc2)c1=O returned AMA1 RON2 block 9%, VACV mCherry inh -11%, Pf growth 48h 5%, VACV Venus inh -12% and Pf growth 96h 10µM*.
CCOC(=O)/C=C(\C)N1N=C(c2ccccc2)CC1c1ccccc1 (stereo not given) was read as AMA1 RON2 block 31%, VACV mCherry inh -13%, Pf growth 48h 112%, VACV Venus inh 1% and Pf growth 96h 18%.
C=CC(C)(C)c1c2occc2c(O)c2ccc(=O)oc12 was read as AMA1 RON2 block -7%, VACV mCherry inh -4% and VACV Venus inh -12%.
Cc1ccc(S(=O)(=O)N2CCCCC2)cc1C(=O)Nc1cccnc1 was read as AMA1 RON2 block -17%, VACV mCherry inh inactive, Pf growth 48h 11%, VACV Venus inh 0% and Pf growth 96h 10%.
Screening Cc1ccc(C(c2sc3ncnn3c2O)N2CCC(C)CC2)cc1 (stereo not given) returned AMA1 RON2 block 11%, VACV mCherry inh 24%, Pf growth 48h inconclusive, VACV Venus inh -9% and Pf growth 96h 5.9µM*.
CN(Cc1cnccn1)Cc1c(C(=O)N2CCc3ccccc3C2)nc2ccc(Cl)cn12 was read as AMA1 RON2 block 25%, Pf growth 48h 12µM* and Pf growth 96h inconclusive.
`CCOc1cc(C2CC(=O)NC3=C2C(=O)C(C(=O)OC)C(C)C3)cc(Br)c1O` (stereo not given) gave AMA1 RON2 block -4%, Pf growth 48h 1.5µM*, VACV Venus inh -10% and Pf growth 96h 23%.
`O=C(NC1CC1)c1ccc(Cn2c(SCc3cccc(F)c3)nc3cccnc32)cc1` gave VACV mCherry inh -6% and VACV Venus inh -16%.
Screening O=[N+]([O-])c1cccnc1Oc1ccc(F)cc1 returned AMA1 RON2 block 10%, VACV mCherry inh -15%, Pf growth 48h 9%, VACV Venus inh 6% and Pf growth 96h inconclusive.
`CCCc1nc2ccccc2n1CCc1ccccc1` gave AMA1 RON2 block 15%, VACV mCherry inh inactive, Pf growth 48h 3.3µM*, VACV Venus inh -3% and Pf growth 96h 3.7µM*.
For CCC(Sc1nc2ccsc2c(=O)n1-c1ccc(Cl)c(C)c1)C(=O)NCc1ccco1 (stereo not given) the results were AMA1 RON2 block -11%, VACV mCherry inh -10%, Pf growth 48h 13µM*, VACV Venus inh -10% and Pf growth 96h 12µM*.
CCCCCc1cc(O)c2c(C)cc(=O)oc2c1 was read as AMA1 RON2 block -1%, Pf growth 48h 2.6µM* and Pf growth 96h 5%.
`COc1cc(/C=C/c2ccc3cccc(O)c3n2)cc(Cl)c1OC` gave AMA1 RON2 block 69%, VACV mCherry inh inconclusive, Pf growth 48h -5%[0.00184 µM], VACV Venus inh 12% and Pf growth 96h 3.7µM*.
COCc1c(C(=O)N2CCN(C(C)C)CC2)cnn1-c1nccc(-c2cc(C)sc2C)n1 was read as VACV mCherry inh -9% and VACV Venus inh -4%.
